Test results taken from PubChem BioAssay AID1508636 (National Center for Advancing Translational Sciences (NCATS), 2021).
Records with an inconclusive call do not appear. Unmarked numbers belong to inactive results. Active and inactive are the calls of the source. Calls follow the shape of the dose curve; as a rule, active = well fitted inhibition curve with a large enough effect; inconclusive = small, poorly fitted or top-dose-only effect; inactive = flat fitted curve, though single readings scatter. Where a SMILES comes first, the peptide text is derived from it. The star is where a group is joined. Cbz = O=C(OCc1ccccc1)*

The compounds below were run against ATP-dependent translocase ABCB1 (Homo sapiens) (UniProt P08183) (assay: qHTS for characterization and localization of zebrafish homologs of the human ABCB1 multidrug transporter: P-gp overexpressing MDR-19 cells). Settings: MDR-19 cells overexpressing P-gp, CellTiter-Glo luminescence viability, 72 h; series mostly up to 46.1 µM; activity change, negative = inhibition: at the top concentration.
Chain of ATP-dependent translocase ABCB1 (Homo sapiens) (P08183 whole entry, looked up): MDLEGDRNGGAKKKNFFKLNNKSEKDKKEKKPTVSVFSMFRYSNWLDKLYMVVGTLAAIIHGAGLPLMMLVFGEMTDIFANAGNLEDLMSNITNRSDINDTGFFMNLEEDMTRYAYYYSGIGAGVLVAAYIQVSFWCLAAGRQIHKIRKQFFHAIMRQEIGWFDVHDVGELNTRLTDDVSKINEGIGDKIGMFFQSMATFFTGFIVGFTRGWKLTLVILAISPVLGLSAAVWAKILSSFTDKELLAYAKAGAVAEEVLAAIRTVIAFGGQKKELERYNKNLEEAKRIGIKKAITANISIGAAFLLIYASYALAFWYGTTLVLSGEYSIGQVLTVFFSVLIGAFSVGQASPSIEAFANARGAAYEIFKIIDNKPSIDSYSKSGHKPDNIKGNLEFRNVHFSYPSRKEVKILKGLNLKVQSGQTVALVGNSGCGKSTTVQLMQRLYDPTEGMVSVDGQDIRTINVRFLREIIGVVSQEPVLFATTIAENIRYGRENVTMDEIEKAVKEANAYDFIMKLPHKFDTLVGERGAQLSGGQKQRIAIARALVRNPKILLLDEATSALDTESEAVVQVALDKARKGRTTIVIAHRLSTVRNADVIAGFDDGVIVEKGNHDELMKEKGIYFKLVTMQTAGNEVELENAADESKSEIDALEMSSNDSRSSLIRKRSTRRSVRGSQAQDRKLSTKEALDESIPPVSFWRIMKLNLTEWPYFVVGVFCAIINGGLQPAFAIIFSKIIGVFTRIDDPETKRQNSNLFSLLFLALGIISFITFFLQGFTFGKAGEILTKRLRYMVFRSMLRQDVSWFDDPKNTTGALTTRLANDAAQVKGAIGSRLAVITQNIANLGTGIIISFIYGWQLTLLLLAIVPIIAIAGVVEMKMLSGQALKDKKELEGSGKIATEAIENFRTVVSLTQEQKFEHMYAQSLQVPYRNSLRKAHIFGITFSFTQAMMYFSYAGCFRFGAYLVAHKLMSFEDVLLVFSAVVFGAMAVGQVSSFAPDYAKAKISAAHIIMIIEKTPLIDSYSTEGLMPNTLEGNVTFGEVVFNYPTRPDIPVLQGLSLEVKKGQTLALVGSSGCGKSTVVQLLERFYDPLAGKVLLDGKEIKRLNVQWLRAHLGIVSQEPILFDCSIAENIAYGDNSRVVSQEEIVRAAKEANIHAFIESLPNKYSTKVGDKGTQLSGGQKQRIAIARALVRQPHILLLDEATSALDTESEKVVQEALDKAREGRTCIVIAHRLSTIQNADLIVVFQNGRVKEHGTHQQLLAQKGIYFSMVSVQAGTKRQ
Procedure, shortened: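 Empty-vector, P-gp-overexpressing MDR-19 and zebrafish abcb4- or abcb5-transfected cells were exposed to ~90 P-gp substrates at varying concentrations for 72 h at 37C. Viability was read by CellTiter-Glo luminescence; cytotoxic meant inhibitory curve class, >50% maximal response and AC50 < 10 uM.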
For Cc1ccc(C(=O)N(CCCN)[C@@H](c2oc3cc(Cl)ccc3c(=O)c2Cc2ccccc2)C(C)C)cc1, the Potency was 13.2 µM (active). For C/C=C1/NC(=O)C2CSSCCC=CC(CC(=O)NC(C(C)C)C(=O)N2)OC(=O)C(C(C)C)NC1=O (stereo not drawn), the Potency was 7.43 µM (active). CC1(C)CC[C@]2(C(=O)OC3OC(CO)C(O)C(O)C3O)CC[C@]3(C)C(=CCC4[C@@]5(C)CC[C@H](OC6OC(C(=O)O)C(O)C(O)C6O)C(CO)(CO)C5CC[C@]43C)[C@@H]2C1 (stereo partly drawn) was tested, and the “activity change, negative = inhibition” value was 4.43% [at 15.2 µM]. With NC(=O)Nc1cc(-c2cccc(F)c2)sc1C(=O)N[C@H]1CCCNC1 the Potency was 8.33 µM (active). With C=CCn1c(=O)c2cnc(Nc3ccc(N4CCN(C)CC4)cc3)nc2n1-c1cccc(C(C)(C)O)n1 the Potency was 4.69 µM (active). In the case of COc1cc2c(NC3CCN(C(C)C)CC3)nc(N3CCCN(C)CC3)nc2cc1OCCCN1CCCC1, the “activity change, negative = inhibition” value was -13.1%. For CCN(CCCO)CCCOc1ccc2c(Nc3cc(CC(=O)Nc4cccc(F)c4)[nH]n3)ncnc2c1, the “activity change, negative = inhibition” value was -4.66%. For CCn1c(-c2nonc2N)nc2c(C#CC(C)(C)O)ncc(OC[C@H]3CCCNC3)c21, the “activity change, negative = inhibition” value was -13.1%. With C[C@@H](Oc1cc(-n2cnc3ccc(CN4CCN(C)CC4)cc32)sc1C(N)=O)c1ccccc1C(F)(F)F the Potency was 0.469 µM (active). CCc1cccc(CC)c1NC(=O)N1Cc2[nH]nc(NC(=O)c3ccc(N4CCN(C)CC4)cc3)c2C1 was tested, and the “activity change, negative = inhibition” value was 3.47%. With CC(C)C[C@@H](C=O)NC(=O)[C@H](CC(C)C)NC(=O)[C@H](CC(C)C)NC(=O)OCc1ccccc1 (Cbz-Leu-Leu-Leu-aldehyde) the Potency was 3.72 µM (active). In the case of CC(C)C[C@H](NC(=O)[C@@H](NC(=O)c1cccc(-c2ccccc2)n1)[C@@H](C)O)B(O)O, the Potency was 0.372 µM (active). With C#Cc1cccc(Nc2ncnc3cc(OC)c(OCCCCCCC(=O)NO)cc23)c1 the Potency was 14.8 µM (active).
